These results are taken from the supplement of paper PMC13380429.

Assay [1] concerns Vero E6 infected with SARS-CoV-2. Briefly: morphology score (similarity to uninfected cells); higher = more like uninfected cells. The conditions noted are these: 24 h.
The test system is the same in assay [2]. Briefly: SARS-CoV-2 infection rate relative to infected DMSO; higher = more infection, active = 60 or less. To be noted: 24 h.

`C=C1/C(=C\C=C2/CCC[C@]3(C)[C@@H]([C@H](C)/C=C/[C@@H](O)C4CC4)CC[C@@H]23)C[C@@H](O)C[C@@H]1O` [calcipotriol] (10 µM) came in with a morphology score in assay [1] of -0.273. Further, in assay [2], the SARS-CoV-2 infection rate was 103% (inactive).
With `C=CC(=O)Nc1cccc(Oc2nc(Nc3ccc(N4CCN(C)CC4)cc3)ncc2Cl)c1` (10 µM), in assay [1], the morphology score is -0.115. Also, the SARS-CoV-2 infection rate in assay [2] is 118% (inactive).
In assay [1], `OC[C@H]1O[C@@H](Oc2cc3c(O)cc(O)cc3[o+]c2-c2ccc(O)c(O)c2)[C@H](O)[C@@H](O)[C@@H]1O` [kuromanin] (10 µM) registered a morphology score of -0.129. Besides, the SARS-CoV-2 infection rate in assay [2] is 110% (inactive).
Compound `CC1(C)C[C@@H]1C(=O)N/C(=C\CCCCSC[C@H](N)C(=O)O)C(=O)O` [Cilastatin Sodium] (10 µM) came in with a morphology score in assay [1] of 0.215. The SARS-CoV-2 infection rate in assay [2] is 88.5% (inactive).
In assay [1], `O=C(O)[C@H]1CN(C/C=C/P(=O)(O)O)CCN1` [midafotel] (10 µM) had a morphology score of 0.0949. The SARS-CoV-2 infection rate in assay [2] is 89% (inactive).
On to `CC/C=C\C/C=C\C/C=C\C/C=C\C/C=C\C/C=C\CCC(=O)OCC` [doconexent-ethyl-ester] (10 µM), for which, in assay [1], the morphology score was 0.193. Further, the SARS-CoV-2 infection rate in assay [2] was 88.5% (inactive).
Compound `NC(=O)OCCCc1ccccc1` [phenprobamate] (10 µM) came in with a morphology score in assay [1] of 0.0438. Moreover, the SARS-CoV-2 infection rate in assay [2] is 102% (inactive).
As for `COc1cc2c(cc1OC)-c1cc3nc4ccccc4nc3n1C(C)(C)C2` (10 µM), in assay [1], the morphology score stood at 0.134. Moreover, the SARS-CoV-2 infection rate in assay [2] is 91% (inactive).
Take `C[C@]12CCC(=O)C=C1C=C[C@@H]1[C@@H]2CC[C@@]2(C)[C@H]1CC[C@@]21CCC(=O)O1` [canrenone] (10 µM): in assay [1], the morphology score was determined as 0.219. Besides, in assay [2], the SARS-CoV-2 infection rate is 94% (inactive).
The matching figures for `Cc1cc(Nc2ncnc3ccc(NC4=NC(C)(C)CO4)cc23)ccc1Oc1ccn2ncnc2c1` [tucatinib] (0.833333 µM): -0.0894 and 114% (inactive).
The matching figures for `COc1cc([C@@H]2c3cc4c(cc3[C@@H](O[C@@H]3O[C@@H]5CO[C@@H](C)O[C@H]5[C@H](O)[C@H]3O)[C@H]3COC(=O)[C@H]23)OCO4)cc(OC)c1OP(=O)(O)O` [etoposide-phosphate] (10 µM): 0.101 and 94.5% (inactive).
The matching figures for `O=C1OC(c2ccc(O)cc2)(c2ccc(O)cc2)c2ccccc21` [phenolphthalein] (10 µM): 0.0414 and 110% (inactive).
In assay [1], `CCCCCCCCCCCCCCCCCCCCCCO` [docosanol] (10 µM) had a morphology score of 0.0474. Also, the SARS-CoV-2 infection rate in assay [2] is 102% (inactive).
Regarding `CCCOc1ccc(Br)cc1-c1cc(-c2ccc(Cl)cc2)[nH]c1-c1ccncc1` (10 µM), in assay [1], the morphology score came to 0.113. Besides, the SARS-CoV-2 infection rate in assay [2] was 100% (inactive).
Compound `O=C(O)c1cc(O)c2c3nc4ccccc4oc-3cc(=O)c2n1` [pirenoxine] (10 µM) yielded a morphology score in assay [1] of 0.0951. The SARS-CoV-2 infection rate in assay [2] was 102% (inactive).
Turning to `CC(C)(C)CC(C)(C)c1ccc(OCCOCC[N+](C)(C)Cc2ccccc2)cc1` [benzethonium] (10 µM), the morphology score in assay [1] is -0.104. Further, in assay [2], the SARS-CoV-2 infection rate is 108% (inactive).
In the case of `COc1cc(N)c(Cl)cc1C(=O)NC1CN2CCC1CC2` (stereo not given) [zacopride] (10 µM), the morphology score in assay [1] amounted to 0.169. For the same compound, in assay [2], the SARS-CoV-2 infection rate was 89% (inactive).
Regarding `CN(CC(=O)O)C(=N)N` [creatine] (10 µM), in assay [1], the morphology score worked out at 0.0148. In addition, in assay [2], the SARS-CoV-2 infection rate was 113% (inactive).
The compound `Oc1ccc2c3c1O[C@H]1c4oc5ccccc5c4C[C@@]4(O)[C@@H](C2)N(CC2CC2)CC[C@]314` [naltriben] (10 µM) displayed a morphology score in assay [1] of -0.128. In assay [2], the SARS-CoV-2 infection rate was 106% (inactive).
The like results for `CN1CCN(c2ncc(-c3cc(Cl)cc(Cl)c3Cl)c(N)n2)CC1` [sipatrigine] (10 µM) were, in that order, 0.204 and 82% (inactive).
On to `Cc1nccn1CCC(C(N)=O)(c1ccccc1)c1ccccc1` [imidafenacin] (10 µM), for which, in assay [1], the morphology score worked out at 0.133. In addition, in assay [2], the SARS-CoV-2 infection rate was 93% (inactive).
On to `CC(C)CNc1ccnc(NCc2csc(-c3ccccc3)n2)n1` (0.833333 µM), for which, in assay [1], the morphology score is -0.0256. In addition, in assay [2], the SARS-CoV-2 infection rate is 106% (inactive).
Take `CNC(=O)Oc1ccccc1OC(C)C` [propoxur] (10 µM): in assay [1], the morphology score was -0.276. Besides, in assay [2], the SARS-CoV-2 infection rate is 118% (inactive).
`Cc1c(C(=O)Nc2ccc(N3C[C@@H](C)O[C@@H](C)C3)nc2)cccc1-c1ccc(OC(F)(F)F)cc1` [sonidegib] (10 µM) registered a morphology score in assay [1] of -0.0039. In assay [2], the SARS-CoV-2 infection rate was 108% (inactive).
In the case of `CCS(=O)(=O)N1CCN(c2ccc(Nc3ncc(C(N)=O)c(NC4CC4)n3)cc2)CC1` (10 µM), the morphology score in assay [1] came to 0.439. The SARS-CoV-2 infection rate in assay [2] is 123% (inactive).
In the case of `CC(=O)Oc1cc2c(s1)CCN(C(C(=O)C1CC1)c1ccccc1F)C2` (stereo not given) [prasugrel] (10 µM), in assay [1], the morphology score was determined as 0.0783. For the same compound, in assay [2], the SARS-CoV-2 infection rate was 108% (inactive).
`BrC1C(Br)C(Br)C(Br)C(Br)C1Br` (stereo not given) [1,2,3,4,5,6-hexabromocyclohexane] (10 µM) yielded a morphology score in assay [1] of 0.416. The SARS-CoV-2 infection rate in assay [2] is 85% (inactive).
For the compound `CN(C)c1cccc(-c2c3c(=O)n(-c4ccccc4Cl)[nH]c3cc(=O)n2C)c1` (10 µM), the morphology score in assay [1] amounted to 0.165. The SARS-CoV-2 infection rate in assay [2] is 112% (inactive).
As to `NC(=O)N1c2ccccc2C=Cc2ccccc21` [carbamazepine] (10 µM), the morphology score in assay [1] was -0.0216. In addition, the SARS-CoV-2 infection rate in assay [2] is 108% (inactive).
With `COC(=O)C1=C(C)NC(C)=C(C(=O)OC)C1c1ccccc1[N+](=O)[O-]` [nifedipine] (10 µM), the morphology score in assay [1] was -0.0637. Also, the SARS-CoV-2 infection rate in assay [2] is 106% (inactive).
